Results filed as inconclusive are left out. Where a call stands in place of a potency, no number is given. The source made the active and inactive calls. The call rests on the fitted dose curve; in most records, active means well fitted inhibition curve with a large enough effect in the signal ratio in the repeat runs, with a control signal flat; inconclusive means weak or mixed curves, or effect the other way; inactive means flat fitted curve, though single readings scatter; the % refers to the signal ratio.

The results in this text go back to PubChem BioAssay (Tox21).

Sequence of D(2) dopamine receptor (Homo sapiens) (P14416 whole entry, looked up): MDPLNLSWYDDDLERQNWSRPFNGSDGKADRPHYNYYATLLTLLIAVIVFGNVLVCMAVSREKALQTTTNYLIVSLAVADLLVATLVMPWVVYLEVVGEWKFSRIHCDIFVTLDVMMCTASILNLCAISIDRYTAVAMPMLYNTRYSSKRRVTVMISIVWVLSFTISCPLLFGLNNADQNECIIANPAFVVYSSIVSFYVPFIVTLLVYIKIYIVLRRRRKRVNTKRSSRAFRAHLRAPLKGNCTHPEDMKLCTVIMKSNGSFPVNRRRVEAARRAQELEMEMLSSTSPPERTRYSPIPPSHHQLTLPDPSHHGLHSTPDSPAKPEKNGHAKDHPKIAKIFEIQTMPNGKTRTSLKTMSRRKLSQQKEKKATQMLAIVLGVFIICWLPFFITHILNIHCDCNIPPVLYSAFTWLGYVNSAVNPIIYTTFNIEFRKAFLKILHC

The assay addresses D(2) dopamine receptor (Homo sapiens) (UniProt P14416). The assay is described as follows: Dopamine D2 receptor (DRD2) small molecule antagonists, cell-based qHTS assay (AID 1963595). The settings on record: HEK293-DRD2 cAMP HTRF antagonist mode; series mostly up to 92.4 µM. The text has this: National Center for Advancing Translational Sciences [NCATS]
Division of Preclinical Innovation [DPI]
U.S. Environmental Protection Agency [EPA]
National Institutes of Environmental Health Sciences [NIEHS]
National Toxicology Program [NTP]
U.S. Food and Drug Administration [FDA]
DRD2 is the D2 subtype of the dopamine receptor, which is coupled to Gi subtype of G protein-coupled receptor. This G protein-coupled receptor inhibits adenylyl cyclase activity. The DRD2-HEK293 cell line stably expressing D2 dopamine receptor can be used for screening agonists and antagonists of interactions between D2 and its ligands. The Hek293-DRD2 cAMP assay is based on HTRF technology. It measures changes of cAMP accumulation in response to Gi coupled GPCR activation or inhibition.
Tox21 Assay Protocol Summary:
DRD2-Hek293 cells were dispensed at 600 cells/3uL/well in 1536-well white plates using a Multidrop Dispenser. After the assay plates were incubated at a 37 C/5% CO2 incubator for 24 h, 1 uL of Ro20-1724 at final concentration of 0.1 mM was transferred to the assay plate by a Flying Reagent Dispenser. Following Ro20-1724 addition, 23 nL of compound dissolved in DMSO, positive controls or DMSO only was added to the assay plates via Wako pintool station. The assay plates were incubated at room temperature for 10 min. Next, 1 uL of mixture of NKH477 (final concentration at 200 nM) and quinpirole (final concentration at 12 nM) was added into the plates. After the assay plates were incubated at room temperature for an additional 30 min, 2.5 ul/well of cAMP-d2 and 2.5 ul/well of anti-cAMP-cryptate were added respectively into the assay plates using a Flying Reagent Dispenser. The plates were incubated at room temperature for 1 h. The fluorescence intensity in the plates was measured at 340 nm excitation and 665 & 620 nm emission by an Envision plate reader.
A general note: qHTS replaces the single test concentration by a dilution series.
Take `C=C(C)C(=O)OCCOCCOCCOCCOC(=O)C(=C)C`: the Potency result is “inactive”.
Take `C=C1C(=C/C=C2\CCC[C@]3(C)[C@@H]([C@H](C)/C=C/[C@@H](O)C4CC4)CC[C@@H]23)C[C@@H](O)C[C@@H]1O`: the Potency entry is “inactive”.
Take `O=S(=O)(O)c1ccc(Nc2nc(Nc3ccc(/C=C/c4ccc(Nc5nc(Nc6ccc(S(=O)(=O)O)cc6)nc(N(CCO)CCO)n5)cc4S(=O)(=O)O)c(S(=O)(=O)O)c3)nc(N(CCO)CCO)n2)cc1`: the Potency entry is “inactive”.
Same read-out and setting: next, `CC(C)CC(C)(C)C`: “inactive”; `NC(CSCC(=O)O)C(=O)O` (stereo not given): “inactive”; `CCCCCCCC/C=C\CCCCCCCC(=O)N(CCO)CCO`: “inactive”.
On to `CN(Cc1ccc(C(C)(C)C)cc1)Cc1cccc2ccccc12`, for which the Potency result is “inactive”.
Still for that read-out and setting: next, `O=C(O)CC(=O)C(=O)O`: “inactive”; `CC(C)(C)CC(C)(C)N`: “inactive”; `COC(=O)CC(C)CCC=C(C)C` (stereo not given): “inactive”.
As for `CCCCC/C=C\C=C\C(=O)OCC`, the Potency result was “inactive”.
As for `COC1CCC=CO1` (stereo not given), the Potency result is “inactive”.
Turning to `Cc1ccccc1N=Nc1ccc(N=Nc2c(O)ccc3ccccc23)c(C)c1`, the Potency entry is “inactive”.
On to `O=C1NCCN1`, for which the Potency result was “inactive”.
On the same count and under the same terms, next, `CCN[C@H]1C[C@H](C)S(=O)(=O)c2sc(S(N)(=O)=O)cc21`: “inactive”; `Nc1ccc(N)c2ccccc12`: “inactive”.
As for `CC(CN=Cc1ccccc1O)N=Cc1ccccc1O` (stereo not given), the Potency entry was “inactive”.
Consider `CC[N+](C)(CC)CC`, for which the Potency result was “inactive”.
On the same count and under the same terms, next, `CCO[Si](CC(C)C)(OCC)OCC`: “inactive”.
For `C=CCCCCCCCCOC(C)=O`, the Potency entry was “inactive”.
Consider `CCOC(=O)OCC`, for which the Potency entry is “inactive”.
As to `CC(C)c1ccc2cc(C(C)C)ccc2c1`, the Potency result is “inactive”.
With `COCc1nnc(-c2ccc[n+]([O-])c2)n1-c1c(Cl)c(Cl)cc2[nH]c(=O)c(=O)[nH]c12`, the Potency entry is “inactive”.
`CN(C)Cc1cc(C(C)(C)C)c(O)c(C(C)(C)C)c1`: the Potency entry is “inactive”.
In the case of `COCCOc1cc2cc(C(=O)NC3CCN(C(C)C)CC3)n(CC(=O)Nc3ccc(Cl)cn3)c2cn1`, the Potency result is “inactive”.
On to `CC1=NN(c2cccc(S(=O)(=O)O)c2)C(=O)C1`, for which the Potency result is “inactive”.
As for `CO/N=C(/C(=O)N[C@@H]1C(=O)N2C(C(=O)O)=C(Cn3nnc(C)n3)CS[C@H]12)c1csc(N)n1`, the Potency entry was “inactive”.
For `CCc1ccc(C(c2ccc(CC)cc2)C(Cl)Cl)cc1`, the Potency result is “inactive”.
On to `CCCCOc1ccc(N)cc1`, for which the Potency entry was “inactive”.
The same measure, in the same setting: next, `CC1=NN(c2cc(Cl)c(S(=O)(=O)O)cc2Cl)C(=O)C1N=Nc1ccc(S(=O)(=O)O)cc1` (stereo not given): “inactive”.
As for `CCC(C)O` (stereo not given), the Potency entry was “inactive”.
For `CCCCCCCCCCCCOC(C)=O`, the Potency entry is “inactive”.
The same measure, in the same setting: next, `CCCCCCCC/C=C/CCCOC(C)=O`: “inactive”.
With `CC1CN(c2cc3c(cc2F)c(=O)c(C(=O)O)cn3-c2ccc(F)cc2F)CCN1` (stereo not given), the activity change, negative = inhibition was -0.708% [at 8.38 µM] (inactive).
For `CCN1C=CN(C)C1C` (stereo not given), the Potency entry is “inactive”.
Consider `CCCCCCCCCCCCCCCCN(C)C`, for which the activity change, negative = inhibition is -3.89% [at 8.38 µM] (inactive).
As to `O=S(=O)(Oc1ccc(Cl)cc1)c1ccccc1`, the Potency result was “inactive”.
For `CN1[C@@H]2CC(OC(=O)[C@H](CO)c3ccccc3)C[C@H]1[C@@H]1O[C@@H]12` (stereo not given in full), the Potency result was “inactive”.
Take `C[C@H](CS)C(=O)N1CCC[C@H]1C(=O)O`: the Potency entry is “inactive”.
As to `CCC(Cl)C(Cl)C(Cl)CC(Cl)C(Cl)C(C)Cl` (stereo not given), the Potency result is “inactive”.
